Hit rate of the full screen: of about 140,000 compounds, about 4,300 (3.1%) were called active. Roughly 21% stayed inconclusive and do not appear here. The sample as a whole holds a higher share of actives than the screen did. A number with no mark means an inactive call.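 The calls were made as follows: active = readout at or below -70, meaning at least 70% loss of cells showing the perinucleolar compartment, a nuclear body marking cancer cells; inconclusive = readout between -30 and a set limit; inactive = the rest.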
test: High Content Assay for Compounds that inhibit the Assembly of the Perinucleolar Compartment; conditions: PC3M PTB-GFP, PNC prevalence imaging, 16 h; at 10 µM; hits give low values;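 also: plate controls were DMSO wells for no effect and camptothecin positive control wells for full effect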
How it was run: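 PC3M cells stably expressing PTB-GFP, 750–1000 cells/well, treated 16 h at 37 °C with compound (23 nl of library stock), in duplicate. After paraformaldehyde fixation and Hoechst stain, imaged at 20x; PNC prevalence scored by image analysis.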

| SMILES | activity change (PNC), negative = inhibition |
| --- | --- |
| N#Cc1ccccc1Sc1ccccc1C(=O)OCC(=O)NC1CCCCC1 | 33.1% |
| COc1ccc(NC(=O)c2nc(-n3nc(C)cc3C)ccc2Cl)cc1Cl | -28.2% |
| COc1cc(/C=C2\SC(=S)N(Nc3ncc(C(F)(F)F)cc3Cl)C2=O)cc(OC)c1OC | 7.84% |
| Cc1ccccc1CN(c1ccc(C(=O)NCC2CCCO2)cc1)S(C)(=O)=O (stereo not given) | -1.65% |
| Cc1cccc(NC(=O)C2CCN(S(=O)(=O)c3cccc4cccnc34)CC2)c1 | 20.6% |
| O=C(ON=C1CCN(S(=O)(=O)c2ccccc2)CC1)c1ccc(Cl)cc1 | -100% (active) |
| COC(=O)C1=C(Nc2ccc(C)cc2)C=C(C)C(C(=O)OC)C1c1ccc(F)cc1 (stereo not given) | -100% (active) |
| CCN(CC)S(=O)(=O)c1ccc2[nH]cc(C(=O)NCCc3ccccc3)c(=O)c2c1 | -4.74% |
| CC(OC(=O)c1ccccc1N1C(=O)C2C3CCC(C3)C2C1=O)C(=O)c1ccccc1 (stereo not given) | -15.7% |
| CNc1nc(SC)nc(N(C#N)CC(=O)OC)n1 | -100% (active) |
| CC(NC(=O)CCC(=O)N1CCN(S(=O)(=O)c2ccc(Cl)cc2)CC1)c1ccccc1 (stereo not given) | -12.6% |
| COCCCN(C(=S)Nc1c(C)cc(C)cc1C)C(C)c1ccncc1 (stereo not given) | -82.2% (active) |
| CCNc1nc(NC(C)C)nc(N2CC(=O)N(CC(=O)OCC)C2=N)n1 | 3.87% |
| Cc1ccc(S(=O)(=O)NCc2csc(C)n2)c(C)c1 | 36.5% |
| O=C(O)CCC(=O)Nc1ccc(N2CCOCC2)cc1 | -23.8% |
| COc1ccc(S(=O)(=O)NC(CC(=O)NCc2ccccc2OC)c2ccco2)cc1 (stereo not given) | 32.4% |
| O=C(Nc1cccc(Cl)c1)Nc1ccccc1NS(=O)(=O)c1cccs1 | -1.43% |
| Cc1cccc(C(=O)NCC(=O)OCC(=O)N2CC3(C)CC2CC(C)(C)C3)c1 (stereo not given) | -3.76% |
| Cc1cc(Oc2ccccc2)nc(N2CCOCC2)n1 | 31.1% |
| CCOC(=O)C1=C(C)N=c2s/c(=C\C(=O)OC)c(=O)n2C1c1ccc(OC)cc1 (stereo not given) | 0.912% |
| Cc1cccc(NC(=O)CN2C(=O)CNC2=O)c1 | 48.7% |
| CCOC(=O)C(NC(=O)CC(C)C)(Nc1sc2c(c1C(N)=O)CCCC2)C(F)(F)F (stereo not given) | 0.0946% |
| CCN(CC)CCn1c(/N=C/c2cc(Br)ccc2O)nc2ccccc21 | 21.6% |
| O=C(N/N=C/c1cc([N+](=O)[O-])ccc1O)/C(=C\c1cccs1)NC(=O)c1ccccc1 | 25.3% |
| O=C(c1ccc(Cl)c(Cl)c1)N1CCCC1 | 50.1% |
